Results filed as inconclusive are left out. Calls of active or inactive are those of the source. Unless noted, calls come from the whole dose curve; as a rule, active = well fitted curve in the direction sought with a large enough effect in the repeat runs; inconclusive = weak or mixed curves; inactive = no such curve, though single readings can be large; an effect the other way counts as inactive or inconclusive.
How the values were obtained:
[1] = A CellTox Green Cytotoxicity Assay to monitor cytotoxicity in HEK293 cells - 16 hour (AID 1224888); note: nearly all actives have a fitted effect of over 35% in size
Method in brief: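 Fluorescence intensity, read at 0, 8, 16, 24, 32 and 40 h of compound treatment, reflected dye binding to DNA of dead HEK293 cells; compounds (23 nL, DMSO) were added 5 h after plating cells with reagent.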

[2] = A CellTox Green Cytotoxicity Assay to monitor cytotoxicity in HepG2 cells - 8 hour (AID 1224890); note: nearly all actives have a fitted effect of over 45% in size
Method in brief: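 Using 1536-well format, dye-containing HepG2 suspension was seeded, allowed 5 h at 37 C/5% CO2, dosed by pintool with compounds, positive and negative controls, and imaged for fluorescence across 40 h.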

[3] = qHTS assay to identify small molecule antagonists of the estrogen receptor alpha (ER-alpha) signaling pathway using the BG1 cell line in the presence of 0.1 nM 17-beta-estradiol - cell viability counter screen (AID 1259241); note: nearly all actives have a fitted effect of over 40% in size
Method in brief: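 In this screen, hormone-deprived VM7Luc4E2 cells were seeded at 4,000 per well, dosed with compound and 0.1 nM estradiol final, and incubated 22 hr at 37C and 5% CO2; fluorogenic live-cell protease signal reported viability.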

[4] = qHTS assay to identify small molecule antagonists of the androgen receptor (AR) signaling pathway using the MDA cell line in the presence of 0.5 nM R1881 - cell viability counter screen (AID 1259242); note: nearly all actives have a fitted effect of over 45% in size
Method in brief: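 Viability of MDA-kb2 cells was multiplexed with the luciferase AR readout; after 16 hr with compounds and R1881 at 0.5 nM final, CellTiter-Fluor fluorescence was recorded.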

[5] = qHTS assay to identify small molecule HDAC inhibitors - cell viability counter screen (AID 1259365); note: series mostly up to about 92 µM; nearly all actives have a fitted effect of over 50% in size
Method in brief: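 Measured quantity is CellTiter-Glo luminescence from wild-type HCT-116 cells after compound incubation of 2hr at 37C, 5% CO2; reagent developed 30min at room temperature.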

[6] = qHTS assay to identify small molecule agonists of the sonic hedgehog signaling (Shh) pathway - cell viability counter screen (AID 1259366); note: nearly all actives have a fitted effect of over 50% in size
Method in brief: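 In quantitative high-throughput format, 3T3 Gli1-Luc cells were exposed to compounds for 24hr and multiplexed for viability using CellTiter-Fluor, incubated 1hr at 37C before the fluorescence read.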

[7] = qHTS assay to identify small molecule antagonists of the sonic hedgehog signaling (Shh) pathway - cell viability counter screen (AID 1259367); note: nearly all actives have a fitted effect of over 55% in size
Method in brief: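 After a 4 hr settling period, 3T3 Gli1-Luc cells were treated with DMSO-dissolved chemicals and conditioned medium, kept 24 hr at 37C in 5% CO2, and assayed for viability by CellTiter-Fluor fluorescence following 1 hr reagent incubation.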

[8] = qHTS assay to identify small molecule agonists of the sonic hedgehog signaling (Shh) pathway (AID 1259368; calls by dose curve;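 note: NIH/3T3-derived 3T3Gli1-Luc cells carrying a stable Gli1-driven firefly luciferase reporter; series mostly up to about 92 µM; nearly all actives have a fitted effect of over 15% in size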)
Method in brief: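 A Gli1 transcriptional response element controlled firefly luciferase in 3T3Gli1-Luc cells. Compounds and a positive control were added 4 hr after plating, and cells were incubated a further 24 hr at 37 C before luminescence detection.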

[9] = qHTS assay to identify small molecule antagonists of the sonic hedgehog signaling (Shh) pathway (AID 1259369; calls by dose curve; note: nearly all actives have a fitted effect of over 45% in size)
Method in brief: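 For antagonist detection, the reporter line received test compounds together with conditioned medium, incubated 24hr at 37 C, 5% CO2, then luminescence was recorded following 30min room-temperature luciferase reagent incubation.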

[10] = biological target: Estrogen receptor beta (Homo sapiens) (UniProt Q92731); assay: qHTS assay to identify small molecule agonists of the estrogen receptor beta (ER-beta) signaling pathway (AID 1259377; active = well fitted activation curve with a large enough effect in the signal ratio in the repeat runs, not every such curve was filed as active; the % refers to the signal ratio)
Sequence of Estrogen receptor beta (Homo sapiens) (Q92731 whole entry, looked up): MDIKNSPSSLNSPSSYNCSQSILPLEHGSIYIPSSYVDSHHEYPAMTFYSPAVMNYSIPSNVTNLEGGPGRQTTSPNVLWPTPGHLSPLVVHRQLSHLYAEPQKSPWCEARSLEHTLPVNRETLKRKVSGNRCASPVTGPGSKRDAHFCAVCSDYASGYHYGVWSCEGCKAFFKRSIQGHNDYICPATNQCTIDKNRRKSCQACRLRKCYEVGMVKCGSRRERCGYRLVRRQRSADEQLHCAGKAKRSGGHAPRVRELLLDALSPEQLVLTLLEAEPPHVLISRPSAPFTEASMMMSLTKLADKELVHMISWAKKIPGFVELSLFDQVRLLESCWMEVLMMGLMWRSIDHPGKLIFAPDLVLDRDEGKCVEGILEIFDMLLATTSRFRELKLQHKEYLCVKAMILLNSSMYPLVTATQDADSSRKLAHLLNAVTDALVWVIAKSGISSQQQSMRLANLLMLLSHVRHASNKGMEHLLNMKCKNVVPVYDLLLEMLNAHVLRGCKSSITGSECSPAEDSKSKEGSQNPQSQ
Method in brief: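 Reporter cells (HEK293T, ER-beta-UAS-bla) receive compounds or DMSO after a 6 hr pre-incubation. They then incubate 16 hr at 37C/5% CO2, and fluorescence from LiveBLAzer B/G substrate is measured after 2 hours at room temperature.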

[11] = biological target: Estrogen receptor beta (Homo sapiens) (UniProt Q92731); assay: qHTS assay to identify small molecule antagonists of the estrogen receptor beta (ER-beta) signaling pathway (AID 1259378; active = well fitted inhibition curve with a large enough effect in the signal ratio in the repeat runs, not every such curve was filed as active; the % refers to the signal ratio)
Method in brief: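 ER-beta-UAS-bla HEK293T (GripTite) cells in 2% charcoal-stripped FBS medium were preincubated 6 hr at 37C, dosed with compound, then stimulated with 1 nM E2 (final) for 16 hr; beta-lactamase reporter read by B/G FRET fluorescence after 2 hr substrate loading.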

[12] = qHTS assay to identify small molecule agonists of the androgen receptor (AR) signaling pathway in the presence of an antagonist - cell viability counter screen (AID 1259379);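 note: MDA-kb2 human breast cancer cells carrying an MMTV luciferase reporter; series mostly up to about 92 µM; nearly all actives have a fitted effect of over 25% in size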
Method in brief: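 Seed MDA-kb2 at 3,000 cells/well; incubate 5 hr, 37C, 0% CO2. Add nilutamide to 3.0uM final, then pin compounds at 15 concentrations. Incubate 16 hr. Add CellTiter-Fluor at 15 hr, read fluorescence after 1 hr.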

[13] = qHTS assay to identify small molecule agonists of the estrogen receptor beta (ER-beta) signaling pathway - cell viability counter screen (AID 1259380); note: nearly all actives have a fitted effect of over 30% in size
Method in brief: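 CellTiter-Glo read, 30 min RT, same wells as bla assay; cells ER-beta-UAS-bla HEK293T; 16 hr compound, 37C; medium 2% charcoal-stripped FBS.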

[14] = biological target: Estrogen receptor (Homo sapiens) (UniProt P03372); assay: qHTS assay to identify small molecule antagonists of the estrogen receptor alpha (ER-alpha) signaling pathway using the BG1 cell line in the presence of 0.1 nM 17-beta-estradiol (AID 1259244); note: nearly all actives have a fitted effect of over 50% in size
Sequence of Estrogen receptor (Homo sapiens) (P03372 whole entry, looked up): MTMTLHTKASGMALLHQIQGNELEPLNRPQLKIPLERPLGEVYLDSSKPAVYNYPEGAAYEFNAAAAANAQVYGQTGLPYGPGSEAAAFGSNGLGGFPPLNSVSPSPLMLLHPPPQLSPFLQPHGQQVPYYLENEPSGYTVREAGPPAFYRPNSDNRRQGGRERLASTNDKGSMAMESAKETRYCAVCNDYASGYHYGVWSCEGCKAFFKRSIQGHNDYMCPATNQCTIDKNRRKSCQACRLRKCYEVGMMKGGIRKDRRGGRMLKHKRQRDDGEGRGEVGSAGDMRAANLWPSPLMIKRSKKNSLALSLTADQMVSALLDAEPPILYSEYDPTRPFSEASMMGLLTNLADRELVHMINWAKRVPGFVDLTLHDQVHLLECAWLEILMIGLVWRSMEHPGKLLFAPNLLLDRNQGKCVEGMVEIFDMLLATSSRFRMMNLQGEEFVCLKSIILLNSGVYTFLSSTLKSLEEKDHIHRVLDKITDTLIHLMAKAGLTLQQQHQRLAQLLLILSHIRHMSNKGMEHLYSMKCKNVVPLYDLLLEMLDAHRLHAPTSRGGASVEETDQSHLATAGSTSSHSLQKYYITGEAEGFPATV
Method in brief: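 Estradiol at 0.1 nM (final) stimulates the endogenous ER-alpha of VM7Luc4E2 cells carrying an ERE-driven luciferase; compounds are co-incubated 22 h at 37C and luciferase output quantified by luminescence.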

[15] = qHTS assay to identify small molecule HDAC inhibitors (AID 1259364);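 note: wild-type HCT-116 cells with endogenous class I/II HDAC activity; top concentration of the series differs between compounds; nearly all actives have a fitted effect of over 45% in size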
Method in brief: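 Read-out: luminescence of HDAC-Glo I/II reagent, 30 min RT, reflecting class I/II deacetylase activity in whole HCT-116 cells pre-exposed 2 h to DMSO-dissolved compounds.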

[16] = qHTS assay to identify small molecule antagonists of the estrogen receptor beta (ER-beta) signaling pathway - cell viability counter screen (AID 1259382); note: series mostly up to about 92 µM; nearly all actives have a fitted effect of over 55% in size
Method in brief: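 In this multiplexed counter screen, cells were seeded at 2,000 per well in medium with 2% charcoal-stripped FBS and incubated 6 hr before compound and 1nM final E2 were added. Sixteen hours later, ATP-based luminescence reported viability.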

[17] = qHTS assay to identify small molecule phospholipidosis (PLD) inducers (AID 1259344; active = well fitted curve in the direction sought with a large enough effect; an effect the other way counts as inactive or inconclusive)
Method in brief: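 HepG2 cells grown on collagen I take up LipidTOX Red while exposed to compound for 24 h; after fixation they are imaged at 20x and pit metrics are extracted.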

[18] = qHTS RealTime-Glo MT Cell Viability Assay in HepG2 cells - 0 hour (AID 1224889); note: nearly all actives have a fitted effect of over 50% in size
Method in brief: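 HepG2 cells were seeded at 600 cells/well together with NanoLuc luciferase and a cell-permeant prosubstrate, preincubated 5 h at 37 C/5% CO2, then pin-dosed with compounds in DMSO. Nonlytic luminescence from viable cells was read at each time point.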
% is set by controls: 0 for no effect and ±100 for the full control effect.

CC(C)(C)OC=O
inactive: Potency [1] | Potency [2] | outcome [3] | outcome [4] | outcome [5] | outcome [6] | outcome [7] | outcome [8] | Potency [9] | Potency [10] | outcome [11] | outcome [12] | Potency [13]

CCCc1ccc(O)c(OC)c1
inactive: Potency [1] | Potency [2] | outcome [3] | outcome [4] | outcome [14] | Potency [15] | outcome [5] | outcome [6] | outcome [7] | outcome [8] | Potency [9] | outcome [12] | Potency [13] | outcome [16]

O=S(=O)(O)c1cc(I)c(O)c2ncccc12
inactive: Potency [1] | Potency [2] | outcome [3] | outcome [4] | Potency [17] | Potency [15] | outcome [5] | outcome [6] | outcome [7] | outcome [8] | Potency [9] | Potency [10] | outcome [11] | outcome [12] | Potency [13] | outcome [16]

NC[C@H]1O[C@H](O[C@H]2[C@H](O)[C@@H](O[C@H]3O[C@H](CO)[C@@H](O)[C@H](N)[C@H]3O)[C@H](N)C[C@@H]2N)[C@H](N)[C@@H](O)[C@@H]1O
inactive: activity change [1] 2% [at 15.8 µM, active compounds read high] | cytotoxicity increase [2] 0.922% [at 15.8 µM] | activity change, negative = cytotoxicity [3] 2.9% [at 19 µM] | viability change, negative = cytotoxic [4] -0.928% [at 19 µM] | Potency [17] | activity change, negative = inhibition [15] 0.718% [at 19 µM] | activity change, negative = cytotoxicity [5] -0.176% [at 19 µM] | viability change, negative = cytotoxic [6] 0.901% [at 19 µM] | viability change, negative = cytotoxic [7] 3.49% [at 19 µM] | activity change [8] 0.032% [at 18.9 µM] | activity change, negative = inhibition [9] 16.7% [at 19 µM] | activity change, negative = cytotoxicity [12] -5.29% [at 19 µM] | activity change, negative = cytotoxicity [13] 2.53% [at 19 µM] | activity change, negative = cytotoxicity [16] 7.91% [at 19 µM]

CCCCS
inactive: Potency [18] | Potency [2] | outcome [3] | outcome [4] | outcome [14] | Potency [15] | outcome [5] | outcome [6] | outcome [7] | outcome [8] | Potency [9] | Potency [10] | outcome [11] | outcome [12] | Potency [13]

CCCCOCCCC
inactive: Potency [2] | outcome [3] | outcome [4] | outcome [14] | Potency [15] | outcome [5] | outcome [6] | outcome [7] | outcome [8] | outcome [12] | Potency [13] | outcome [16]

CCCC[O][Al]([O]CCCC)[O]CCCC
inactive: Potency [1] | Potency [2] | outcome [3] | outcome [4] | Potency [15] | outcome [5] | outcome [6] | outcome [7] | outcome [8] | Potency [9] | outcome [12] | Potency [13] | outcome [16]

O=C(O)Cc1c(Cl)ccc(Cl)c1Cl
inactive: Potency [1] | Potency [2] | outcome [3] | outcome [4] | outcome [14] | Potency [15] | outcome [5] | outcome [6] | outcome [7] | outcome [8] | Potency [9] | Potency [10] | outcome [11] | outcome [12] | Potency [13] | outcome [16]

CN(C)CCc1c[nH]c2ccc(CS(=O)(=O)N3CCCC3)cc12
inactive: Potency [1] | outcome [3] | outcome [4] | outcome [14] | Potency [17] | Potency [15] | outcome [5] | outcome [6] | outcome [7] | Potency [9] | Potency [10] | outcome [11] | outcome [12] | Potency [13] | outcome [16]

CCOc1ccccc1OCCN[C@H](C)Cc1ccc(OC)c(S(N)(=O)=O)c1
inactive: Potency [1] | Potency [2] | outcome [3] | outcome [4] | Potency [17] | Potency [15] | outcome [5] | outcome [6] | outcome [7] | outcome [8] | Potency [10] | outcome [11] | outcome [12] | Potency [13]

CNC(=O)c1c(I)c(NC(C)=O)c(I)c(C(=O)O)c1I
inactive: Potency [1] | Potency [2] | outcome [3] | outcome [4] | Potency [15] | outcome [5] | outcome [6] | outcome [7] | outcome [8] | Potency [9] | Potency [10] | outcome [11] | outcome [12] | Potency [13] | outcome [16]

CCCCN=C(N)N=C(N)N
inactive: Potency [1] | Potency [2] | outcome [3] | outcome [4] | Potency [17] | Potency [15] | outcome [5] | outcome [6] | outcome [7] | outcome [8] | Potency [9] | Potency [10] | outcome [11] | outcome [12] | Potency [13] | outcome [16]

C=CCON/C(CCC)=C1\C(=O)CC(C)(C)C(C(=O)OC)=C1O
inactive: Potency [1] | Potency [2] | outcome [3] | outcome [4] | Potency [15] | outcome [5] | outcome [6] | outcome [7] | Potency [9] | Potency [10] | outcome [11] | outcome [12] | Potency [13]

CCC(=O)OCCOc1ccccc1
inactive: Potency [1] | Potency [2] | outcome [3] | outcome [4] | outcome [14] | Potency [15] | outcome [5] | outcome [6] | outcome [7] | Potency [9] | outcome [12] | Potency [13] | outcome [16]

O=C(O)CCC(=O)Nc1ccc(S(=O)(=O)Nc2nccs2)cc1
inactive: Potency [1] | outcome [3] | outcome [4] | Potency [17] | outcome [5] | outcome [6] | outcome [7] | outcome [8] | Potency [9] | Potency [10] | outcome [12] | outcome [16]

CC(=O)SCC(CC(=O)c1ccc(C)cc1)C(=O)O (stereo not given)
inactive: Potency [1] | Potency [2] | outcome [3] | outcome [4] | outcome [14] | Potency [17] | Potency [15] | outcome [5] | outcome [6] | outcome [7] | Potency [9] | Potency [10] | outcome [11] | outcome [12] | outcome [16]

CCCCCCCCCCCCCC(=O)OCC
inactive: Potency [1] | Potency [2] | outcome [3] | outcome [4] | outcome [14] | outcome [5] | outcome [6] | outcome [7] | Potency [9] | outcome [12] | outcome [16]

NNC(=O)CCCCC(=O)NN
inactive: Potency [1] | Potency [2] | outcome [3] | outcome [4] | outcome [14] | Potency [15] | outcome [5] | outcome [6] | outcome [7] | outcome [8] | Potency [9] | outcome [12] | Potency [13]

CCOC(=O)COc1ccc2c(C)c(CCN(CC)CC)c(=O)oc2c1Cl
inactive: Potency [1] | Potency [2] | outcome [3] | outcome [4] | outcome [14] | Potency [17] | Potency [15] | outcome [5] | outcome [6] | outcome [7] | outcome [8] | Potency [9] | outcome [12] | Potency [13] | outcome [16]

C=CCN(CC=C)CC=C
inactive: Potency [1] | Potency [2] | outcome [3] | outcome [4] | Potency [15] | outcome [5] | outcome [6] | outcome [7] | outcome [8] | Potency [9] | Potency [10] | outcome [11] | outcome [12] | Potency [13] | outcome [16]

C=COCCCCO
inactive: Potency [1] | Potency [2] | outcome [3] | outcome [4] | outcome [14] | Potency [15] | outcome [5] | outcome [6] | outcome [7] | Potency [9] | Potency [10] | outcome [11] | outcome [12] | Potency [13] | outcome [16]

— PubChem BioAssay (Tox21)
